BoNT-A LC inh2 – BoNT/A light chain protease inhibitors, primary screen, biochemical, flow cytometry, MLPCN library | 360,000 compounds, 0.17% hits | inhibition, % at 10 µM | Botulinum neurotoxin type A light chain protease (Clostridium botulinum A str. ATCC 3502) | multiplex microsphere protease substrate cleavage
BoNT F protease – BoNT/F light chain protease inhibitors, primary screen, biochemical, flow cytometry, MLPCN library; Multiplex microsphere protease cleavage assay; Botulinum neurotoxin type F light chain protease (Clostridium botulinum); inhibition, % at 10 µM; 360,000 compounds, 0.22% hits; in the data active means inhibition above about 35%, passing the limit was not always enough; inconclusive means no clear call, values can overlap the other calls
Anthrax LF inh2 – Bacillus anthracis LF protease inhibitors, primary screen, biochemical, multiplex microsphere, MLPCN library | Lethal factor (Bacillus anthracis), P15917 | multiplex microsphere protease cleavage assay | inhibition, % at 10 µM | 360,000 compounds, 0.12% hits
Target sequence (P15917 whole entry, looked up): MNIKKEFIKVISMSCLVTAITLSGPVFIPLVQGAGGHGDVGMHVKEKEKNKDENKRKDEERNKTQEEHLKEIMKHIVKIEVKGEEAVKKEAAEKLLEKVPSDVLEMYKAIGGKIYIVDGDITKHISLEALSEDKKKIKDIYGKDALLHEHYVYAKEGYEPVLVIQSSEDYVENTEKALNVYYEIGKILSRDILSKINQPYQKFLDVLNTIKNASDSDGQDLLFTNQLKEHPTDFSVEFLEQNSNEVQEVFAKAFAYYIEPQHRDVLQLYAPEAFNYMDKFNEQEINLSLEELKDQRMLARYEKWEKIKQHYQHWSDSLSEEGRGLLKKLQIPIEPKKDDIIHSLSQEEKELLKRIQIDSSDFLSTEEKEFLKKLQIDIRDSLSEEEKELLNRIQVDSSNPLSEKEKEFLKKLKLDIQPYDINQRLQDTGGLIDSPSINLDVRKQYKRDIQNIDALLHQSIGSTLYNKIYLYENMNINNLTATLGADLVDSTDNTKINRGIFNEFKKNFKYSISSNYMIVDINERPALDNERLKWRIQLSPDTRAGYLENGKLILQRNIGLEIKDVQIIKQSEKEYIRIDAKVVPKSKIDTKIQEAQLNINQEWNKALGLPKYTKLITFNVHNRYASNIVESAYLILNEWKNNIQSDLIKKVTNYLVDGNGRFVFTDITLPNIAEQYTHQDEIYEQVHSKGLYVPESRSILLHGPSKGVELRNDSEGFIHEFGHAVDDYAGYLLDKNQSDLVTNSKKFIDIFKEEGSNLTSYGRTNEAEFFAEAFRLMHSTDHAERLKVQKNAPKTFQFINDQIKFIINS
Vc quorum ag-1 – inducers of Vibrio cholerae quorum light production without autoinducers, primary screen, BH1578 luxS cqsA deficient, single point. 350,000 compounds, 0.16% hits. activation, % at 18.7 µM. V. cholerae BH1578 lux reporter, luminescence, 6 h. AID 588436, 2011; in the data active means activation mostly above about 9.7%, no sharp cut-off; inconclusive means no clear call, values can overlap the other calls; inactive means mostly below about 3.7%
Bead autofluor – flagged as autofluorescent in microsphere protease counterscreen | compound autofluorescence counterscreen, microsphere flow cytometry; active compounds read high | fluorescence intensity (test concentration not listed) | 360,000 compounds, 3.1% hits; in the data active means fluorescence intensity above about 16000; inconclusive means no clear call, values can overlap the other calls
Vc quorum ag-2 – V. cholerae lux activation without autoinducers – BH1578 luxS cqsA deficient, cherry-pick, plate reader, dose response; activation, % at 50 µM; shares compounds with Vc quorum ag-1; 620 tested, under 10 active; V. cholerae BH1578 lux reporter, luminescence, 6 h; call rule not given here
HeLa tox – HeLa cell cytotoxicity, dose response, cytotoxicity control, 24 h, dry powder; AID 624140, 2012; shares compounds with Vc quorum ag-1; HeLa viability, CellTiter-Glo ATP luminescence; 25 tested, under 10 active; activity change, negative = cytotoxicity, % at 35 µM;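 active means signal drop with fitted half-maximal concentration at or below twice the highest valid dose; inconclusive means flat curve with 30 to 70% loss, or poor fit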
Large screens that a line does not name were inactive (follow-up assays come after a bar, where shown). An excerpt weighted towards active compounds, which were near 3.5% of everything screened. Unless noted, no stated cut-off is given here; in the data, active means inhibition above about 30%; inconclusive means no clear call, values can overlap the other calls; inactive means below that.

COC(=O)c1ccc(CSc2nnc3c(Cl)cc(Cl)cn23)o1	Vc quorum ag-1 35 | Vc quorum ag-2 inactive
CCCCNc1nnc(SCC(=O)c2c(N)n(C3CC3)c(=O)[nH]c2=O)s1	none
Cc1ccc2c(CN3CCN(S(=O)(=O)c4ccccc4C(F)(F)F)CC3)cc(=O)oc2c1C	none (no result: BoNT-A LC inh2, BoNT F protease, Anthrax LF inh2, Bead autofluor)
CN1CCN(CC(=O)Nc2ccc(OC(F)(F)F)cc2)CC1	none
Cc1ccc(C2(C)NC(=O)N(CC(=O)NCCC3=CCCCC3)C2=O)cc1 (stereo not drawn)	Vc quorum ag-1 228.2 | Vc quorum ag-2 inactive
O=c1nc(/C=C/c2cccn2-c2ccc([N+](=O)[O-])cc2)cc(C(F)(F)F)[nH]1	none
CC(C)Cn1c(CN2CCN(C)C(CCO)C2)nc2ccccc21 (stereo not drawn)	Vc quorum ag-1 72.0 | Vc quorum ag-2 inactive
COc1cc2[nH]c(=O)n(CCC(=O)NCCCN3CCN(c4ccccc4F)CC3)c(=O)c2cc1OC	none
C=CCNC(=O)c1c(CSc2ccc(F)cc2)noc1C(=O)NCCC	none
COc1ccc(OCC(=O)Nc2c3c(nn2C(C)(C)C)CSC3)cc1	none
Nc1ccc(C(=O)C(=O)c2ccccc2)cc1	none (no result: BoNT-A LC inh2, BoNT F protease, Anthrax LF inh2, Bead autofluor)
COCc1[nH]nc2c1C1(CCC3(CC1)OCCO3)C(C#N)=C(N)O2	Vc quorum ag-1 17 | Vc quorum ag-2 inactive
O=C(Oc1ccc2c(c1)OCC2=O)c1ccc(Cl)cc1	BoNT-A LC inh2 inconclusive, BoNT F protease inconclusive
CC(=O)Nc1ccc(NC(=O)c2ccccc2C)cc1	Vc quorum ag-1 257 | Vc quorum ag-2 inactive
CC(C)CCOc1cccc(OCC(=O)N(C)C2CCS(=O)(=O)C2)c1 (stereo not drawn)	Bead autofluor 16885 | Vc quorum ag-2 inactive
CCOC(=O)C1(C)CCCN(C(=O)c2ccc(OC(F)F)cc2)C1 (stereo not drawn)	none
CC(C)c1ccc(C(=O)NC(=S)Nc2ccc3[nH]c(=O)[nH]c3c2)cc1	none
CC(=O)Nc1ccc(NC(=O)[C@@H](NC(=O)N2C[C@H]3C[C@@H](C2)c2cccc(=O)n2C3)C(C)C)cc1	none
CCS(=O)(=O)Nc1ccc(C(=O)OC)cc1	Vc quorum ag-1 17 | Vc quorum ag-2 inactive
COc1ccc(N2CCN(C3CCCN(Cc4ccc(F)cc4Cl)C3)CC2)cc1 (stereo not drawn)	BoNT F protease inconclusive
O=C(O)CCCNC(=O)CCCNC(=O)C(c1ccccc1)c1ccccc1	none
Cc1c(Cl)cccc1-n1cnc(=O)c2ccccc21	BoNT F protease inconclusive | HeLa tox inactive
O=C(CNc1cc(S(=O)(=O)N2CCOCC2)ccc1N1CCCC1)Nc1ccc(Cl)cc1	Vc quorum ag-1 96.9, Bead autofluor inconclusive | Vc quorum ag-2 inactive
O=C(CN1CCN(c2ccc(F)cc2)CC1)Nc1cc(C(F)(F)F)ccc1Cl	Vc quorum ag-1 25 | Vc quorum ag-2 inactive
Oc1ccccc1C(=S)N1CCCCC1	none
O=C(CCc1nnc2ccc(NCc3ccco3)nn12)Nc1ccccc1F	none
CCCN(CCC)C(=O)C1CCN(c2cc(C)nc3c(-c4ccc(OC)c(OC)c4)c(C)nn23)CC1	none
CSc1ncccc1C(=O)N1CCN(S(=O)(=O)c2cc(C)ccc2C)CC1	none
CCCn1nnnc1SCC(=O)c1ccc2c(c1)OCCO2	Vc quorum ag-1 65 | Vc quorum ag-2 inactive
CC1(C)C(=O)OC(C(=O)c2ccc(Cl)cc2)C(C)(C)C1=O (stereo not drawn)	none
Cc1cc(C)cc(NC(=O)Cn2ncn3c(cc4ccccc43)c2=O)c1	Vc quorum ag-1 18 | Vc quorum ag-2 inactive
CCc1nnc(NC(=O)C2CC(=O)N(c3ccc(C)cc3)C2)s1 (stereo not drawn)	none | Vc quorum ag-2 inactive
O=C(c1ccc(=O)[nH]c1)N(c1ccccc1)C(CCc1ccccc1)c1nc2ccccc2[nH]1 (stereo not drawn)	none (no result: Vc quorum ag-1)
COc1ccccc1CNC(=O)c1ccc(S(=O)(=O)N(C)c2ccccc2)cc1	none | Vc quorum ag-2 inactive
CCc1ccc(Nc2n[n+](-c3ccccc3)c(-c3ccc(OCc4ccccc4)cc3)s2)cc1	none
CC(C)CN(CC(C)C)C(=O)C1C2c3ccccc3C(c3ccccc32)C1C(=O)O (stereo not drawn)	none
O=C(c1sc2ccccc2c1Cl)N(Cc1ccccc1)C1CCS(=O)(=O)C1 (stereo not drawn)	none (no result: BoNT-A LC inh2, BoNT F protease, Anthrax LF inh2, Bead autofluor)
O=C(NCCCN1CCCC1)c1ccc(CS(=O)(=O)c2ccc(Br)cc2)o1	none
O=C(c1ccco1)N(Cc1cc2ccccc2[nH]c1=O)C1CCCCC1	none
S=C1N(c2ccccc2)C(c2ccc(Br)cc2)N2CCCN12 (stereo not drawn)	BoNT F protease inconclusive
CCCNC(=O)COC(=O)/C=C/c1ccco1	Vc quorum ag-1 active | Vc quorum ag-2 inactive
CC(C)OCCCNC(=O)C1CC(=O)N(CCc2ccc(F)cc2)C1 (stereo not drawn)	none
COc1ccc(C(=O)O)cc1S(=O)(=O)Nc1cccc(C(F)(F)F)c1	Vc quorum ag-1 17 | Vc quorum ag-2 inactive
CC(=O)Nc1ccc2nc(-c3cccnc3)[nH]c2c1	Vc quorum ag-1 75.4 | Vc quorum ag-2 inactive
Cc1ccc(Cn2c(SCC(C)C)nc3c2c(=O)[nH]c(=O)n3C)cc1	Vc quorum ag-1 25 | Vc quorum ag-2 inactive
FC(F)Oc1ccccc1NC(=S)NCc1ccco1	Bead autofluor 23284 | Vc quorum ag-2 inactive
Cc1ccc2[nH]c3c(N4CCN(Cc5ccccc5)CC4)ncnc3c2c1	none
COc1ccc2nc(C)cc(SCC(=O)O)c2c1	none
O=[N+]([O-])c1ccc(NCCN2CCOCC2)c([N+](=O)[O-])c1	Vc quorum ag-1 33 | Vc quorum ag-2 inactive
CCOC(=O)c1ccccc1NC(=O)COC(=O)C1=COCCO1	none | Vc quorum ag-2 inactive
COC(=O)c1cc(Br)ccc1OC(=O)c1cccnc1	Vc quorum ag-1 17 | Vc quorum ag-2 inactive
CCOc1ccccc1C1NC(=O)CCC1[N+](=O)[O-] (stereo not drawn)	BoNT F protease inconclusive
C=C(C)COc1ccc(-c2ncncc2Oc2ccc(OC)cc2)c(O)c1	Vc quorum ag-1 25 | Vc quorum ag-2 inactive
COCCN(C(=O)CSc1nc2ccccc2s1)c1c(N)n(Cc2ccccc2)c(=O)[nH]c1=O	none (no result: BoNT-A LC inh2, BoNT F protease, Anthrax LF inh2, Bead autofluor)
O=C(NCc1ccccn1)C(C(=O)c1ccc(F)cc1)n1ccccc1=O (stereo not drawn)	none | Vc quorum ag-2 inactive
N#Cc1nc(-c2ccc(OCc3ccc(Cl)cc3)cc2)oc1NCc1cccnc1	Vc quorum ag-1 17 | Vc quorum ag-2 inactive
COc1cc(C(=O)Nc2ccc(NC(=O)C(C)C)nc2)cc(OC)c1OC	Vc quorum ag-1 6.7 | Vc quorum ag-2 inactive
O=S(=O)(c1ccccc1)c1cnc(-c2cccnc2)nc1-c1ccc(Cl)cc1Cl	none
O=C(Cn1c(=S)[nH]c2ccccc2c1=O)NCCc1ccccc1	none

Screening results from PubChem.
